Test in all cases: DAPPL (digital affinity profiling via proximity ligation, sequencing); 10 mM Tris-HCl pH 7.5, 50 mM NaCl, 1 mM DTT, 4% glycerol, room temperature, 30 min; GST-TFs on glutathione beads, 16-mer random dsDNA library, 0.1% formaldehyde crosslink after washing; high values mean tight binding
Holding throughout (details): protein: recombinant; tags: N-terminal GST; dsDNA, one strand shown

The target in assay [1] is T1, FLI1 (Homo sapiens, UniProt Q01543 1-452).
T1 sequence: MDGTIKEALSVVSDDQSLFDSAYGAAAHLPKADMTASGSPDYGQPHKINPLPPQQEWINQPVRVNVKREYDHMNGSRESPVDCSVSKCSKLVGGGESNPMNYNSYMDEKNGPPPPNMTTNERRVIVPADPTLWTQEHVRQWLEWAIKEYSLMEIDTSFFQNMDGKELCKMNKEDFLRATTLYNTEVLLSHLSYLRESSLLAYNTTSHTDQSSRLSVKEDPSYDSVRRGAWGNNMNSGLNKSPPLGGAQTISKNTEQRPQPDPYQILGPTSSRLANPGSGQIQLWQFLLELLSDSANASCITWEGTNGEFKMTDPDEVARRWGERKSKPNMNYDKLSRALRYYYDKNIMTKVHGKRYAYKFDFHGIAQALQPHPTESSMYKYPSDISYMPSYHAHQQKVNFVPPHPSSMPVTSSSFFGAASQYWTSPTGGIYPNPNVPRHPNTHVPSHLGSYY
The essentials:
(§1)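 Human transcription factors fused to GST were expressed in yeast, captured on glutathione beads, given DNA barcodes and pooled with a GST-only negative control. Pools were incubated with 200 nmole of a 16-mer random double-stranded DNA library in Tris/NaCl/DTT/glycerol buffer at room temperature for 30 min. They were then washed, crosslinked with 0.1% formaldehyde, proximity-ligated (BsaI/T4 ligase, 1 h, 37 °C), PCR-amplified and sequenced on an Illumina NextSeq500. Binding signal is each 6-mer's read frequency for a factor divided by its frequency for the GST control.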

For assay [2], the target named is T2, ELK1 (Homo sapiens, UniProt P19419 1-428).
T2 sequence: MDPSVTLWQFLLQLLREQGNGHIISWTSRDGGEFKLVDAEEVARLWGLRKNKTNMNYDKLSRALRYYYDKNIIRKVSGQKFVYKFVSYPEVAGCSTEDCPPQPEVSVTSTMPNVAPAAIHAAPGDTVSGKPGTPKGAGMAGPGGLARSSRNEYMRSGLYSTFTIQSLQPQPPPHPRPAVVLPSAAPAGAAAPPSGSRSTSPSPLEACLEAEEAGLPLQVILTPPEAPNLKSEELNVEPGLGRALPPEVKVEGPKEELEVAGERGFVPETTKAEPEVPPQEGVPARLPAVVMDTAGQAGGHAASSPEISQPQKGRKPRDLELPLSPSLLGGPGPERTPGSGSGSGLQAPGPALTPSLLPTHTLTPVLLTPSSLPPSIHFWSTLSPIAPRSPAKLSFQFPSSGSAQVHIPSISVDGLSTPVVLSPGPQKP
The essentials: as §1

The target of assay [3] is T3, GABPA (Homo sapiens, UniProt Q06546 1-454).
T3 sequence: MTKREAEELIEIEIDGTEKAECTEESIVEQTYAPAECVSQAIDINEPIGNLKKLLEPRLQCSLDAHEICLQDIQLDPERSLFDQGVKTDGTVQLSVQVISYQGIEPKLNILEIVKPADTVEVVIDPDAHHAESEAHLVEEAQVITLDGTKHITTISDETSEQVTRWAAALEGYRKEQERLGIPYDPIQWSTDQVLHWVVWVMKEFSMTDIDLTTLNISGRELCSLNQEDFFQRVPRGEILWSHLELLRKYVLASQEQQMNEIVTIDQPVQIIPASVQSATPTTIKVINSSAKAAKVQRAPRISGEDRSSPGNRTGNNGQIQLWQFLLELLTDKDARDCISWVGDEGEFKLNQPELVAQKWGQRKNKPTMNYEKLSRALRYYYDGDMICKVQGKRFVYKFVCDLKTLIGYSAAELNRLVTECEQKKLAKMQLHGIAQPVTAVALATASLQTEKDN
The essentials:
as §1

Assay [4] has as its target T4, ERG (Homo sapiens, UniProt P11308 1-479).
T4 sequence: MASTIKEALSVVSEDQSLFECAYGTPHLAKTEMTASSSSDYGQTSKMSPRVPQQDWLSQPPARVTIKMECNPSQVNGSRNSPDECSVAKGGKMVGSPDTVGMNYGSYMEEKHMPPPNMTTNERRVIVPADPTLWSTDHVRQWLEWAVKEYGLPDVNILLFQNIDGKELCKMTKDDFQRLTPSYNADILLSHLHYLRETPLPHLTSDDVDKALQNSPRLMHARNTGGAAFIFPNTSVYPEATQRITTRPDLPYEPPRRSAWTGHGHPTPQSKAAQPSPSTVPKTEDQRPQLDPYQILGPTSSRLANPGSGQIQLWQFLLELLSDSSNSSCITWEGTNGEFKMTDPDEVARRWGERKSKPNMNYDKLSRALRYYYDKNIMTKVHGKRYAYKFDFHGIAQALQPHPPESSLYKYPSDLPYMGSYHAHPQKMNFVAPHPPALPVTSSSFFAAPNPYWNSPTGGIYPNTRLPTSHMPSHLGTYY
The essentials:
as §1

Assay [5] concerns the target ELF1 (Homo sapiens, UniProt P32519 1-619). A digest of the protocol: as §1
The target of assay [6] is T5, EHF (Homo sapiens, UniProt Q9NZC4 1-300).
T5 sequence: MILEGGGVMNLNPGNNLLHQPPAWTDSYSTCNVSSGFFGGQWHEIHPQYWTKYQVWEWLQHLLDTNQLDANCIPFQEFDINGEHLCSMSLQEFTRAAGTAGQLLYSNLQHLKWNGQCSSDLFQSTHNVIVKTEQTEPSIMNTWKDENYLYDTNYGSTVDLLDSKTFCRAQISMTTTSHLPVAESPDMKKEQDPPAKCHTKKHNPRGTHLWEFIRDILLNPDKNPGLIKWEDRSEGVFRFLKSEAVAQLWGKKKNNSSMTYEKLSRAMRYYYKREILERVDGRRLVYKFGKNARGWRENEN
The essentials:
as §1

For assay [7], the target named is SPI1 (Homo sapiens, UniProt P17947 1-270). The essentials: as §1
The target of assay [8] is SPIB (Homo sapiens, UniProt Q01892 1-262). A digest of the protocol:
as §1

Assay [9] deals with T6, ELK3 (Homo sapiens, UniProt P41970 1-407).
T6 sequence: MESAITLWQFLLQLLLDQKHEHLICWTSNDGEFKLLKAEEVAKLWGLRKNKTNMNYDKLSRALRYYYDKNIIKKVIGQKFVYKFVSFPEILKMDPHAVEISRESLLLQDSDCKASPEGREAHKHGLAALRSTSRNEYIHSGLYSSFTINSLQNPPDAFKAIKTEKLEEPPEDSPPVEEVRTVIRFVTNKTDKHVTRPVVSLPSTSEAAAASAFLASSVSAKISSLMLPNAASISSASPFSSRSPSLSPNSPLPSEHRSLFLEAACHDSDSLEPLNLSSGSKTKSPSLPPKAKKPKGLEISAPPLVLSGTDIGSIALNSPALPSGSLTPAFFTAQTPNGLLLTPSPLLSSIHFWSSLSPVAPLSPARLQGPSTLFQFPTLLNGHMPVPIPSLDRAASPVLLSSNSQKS
A digest of the protocol:
as §1

Sequence of ELF1 (P32519 whole entry): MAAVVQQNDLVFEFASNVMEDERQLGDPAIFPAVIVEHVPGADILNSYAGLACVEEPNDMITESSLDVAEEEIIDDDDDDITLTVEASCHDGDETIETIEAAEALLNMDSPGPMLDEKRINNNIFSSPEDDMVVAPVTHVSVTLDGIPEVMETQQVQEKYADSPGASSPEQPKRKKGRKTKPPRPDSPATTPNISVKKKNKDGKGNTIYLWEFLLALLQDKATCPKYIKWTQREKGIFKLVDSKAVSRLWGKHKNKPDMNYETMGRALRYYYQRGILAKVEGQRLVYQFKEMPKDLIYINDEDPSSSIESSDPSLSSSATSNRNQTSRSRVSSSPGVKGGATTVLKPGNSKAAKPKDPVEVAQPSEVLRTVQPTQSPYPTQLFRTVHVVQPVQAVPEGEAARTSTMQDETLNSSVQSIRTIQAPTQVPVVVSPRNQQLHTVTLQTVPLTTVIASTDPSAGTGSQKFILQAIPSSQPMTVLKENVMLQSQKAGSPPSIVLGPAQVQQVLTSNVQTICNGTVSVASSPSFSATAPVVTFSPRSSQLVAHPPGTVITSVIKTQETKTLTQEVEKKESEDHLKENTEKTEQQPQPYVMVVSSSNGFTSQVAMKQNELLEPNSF
Sequence of SPIB (Q01892 whole entry): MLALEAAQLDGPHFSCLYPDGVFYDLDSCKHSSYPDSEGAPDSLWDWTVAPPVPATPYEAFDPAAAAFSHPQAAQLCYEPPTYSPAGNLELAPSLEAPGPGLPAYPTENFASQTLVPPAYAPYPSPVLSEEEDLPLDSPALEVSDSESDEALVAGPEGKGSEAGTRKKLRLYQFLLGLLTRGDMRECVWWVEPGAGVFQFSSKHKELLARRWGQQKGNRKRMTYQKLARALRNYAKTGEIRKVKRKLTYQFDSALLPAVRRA

CTATAG: the binding signal in assay [1] is 1.09 fold enrichment (6-mer frequency, TF over GST control); in assay [2], 1.05 fold enrichment (6-mer frequency, TF over GST control); in assay [3], 1.11 fold enrichment (6-mer frequency, TF over GST control); in assay [4], 1.01 fold enrichment (6-mer frequency, TF over GST control); in assay [5] it was 1.09 fold enrichment (6-mer frequency, TF over GST control); in assay [6], 1.03 fold enrichment (6-mer frequency, TF over GST control). Moreover, the binding signal in assay [7] is 1.08 fold enrichment (6-mer frequency, TF over GST control); in [8], 1.07 fold enrichment (6-mer frequency, TF over GST control); in [9] it was 1.08 fold enrichment (6-mer frequency, TF over GST control).
Take ATATAT: the binding signal in assay [1] was 1.47 fold enrichment (6-mer frequency, TF over GST control); in [2] it was 1.38 fold enrichment (6-mer frequency, TF over GST control); in assay [3], 1.44 fold enrichment (6-mer frequency, TF over GST control); in assay [4] it was 1.38 fold enrichment (6-mer frequency, TF over GST control); in assay [5], 1.47 fold enrichment (6-mer frequency, TF over GST control); in [6] it was 1.4 fold enrichment (6-mer frequency, TF over GST control). Moreover, the binding signal in [7] is 1.37 fold enrichment (6-mer frequency, TF over GST control); in assay [8], 1.42 fold enrichment (6-mer frequency, TF over GST control); in [9] it was 1.4 fold enrichment (6-mer frequency, TF over GST control).
Take ATATGA: the binding signal in assay [1] is 1.11 fold enrichment (6-mer frequency, TF over GST control); in assay [2] it was 1.07 fold enrichment (6-mer frequency, TF over GST control); in [3], 1.1 fold enrichment (6-mer frequency, TF over GST control); in [4] it was 1.14 fold enrichment (6-mer frequency, TF over GST control); in assay [5], 1.06 fold enrichment (6-mer frequency, TF over GST control); in assay [6] it was 1.07 fold enrichment (6-mer frequency, TF over GST control). Besides, the binding signal in assay [7] was 1.1 fold enrichment (6-mer frequency, TF over GST control); in assay [8], 1.1 fold enrichment (6-mer frequency, TF over GST control); in assay [9], 1.18 fold enrichment (6-mer frequency, TF over GST control).
Regarding CTACGT, the binding signal in [1] is 1.29 fold enrichment (6-mer frequency, TF over GST control); in assay [2], 1.23 fold enrichment (6-mer frequency, TF over GST control); in [3], 1.18 fold enrichment (6-mer frequency, TF over GST control); in [4], 1.19 fold enrichment (6-mer frequency, TF over GST control); in assay [5] it was 1.13 fold enrichment (6-mer frequency, TF over GST control); in assay [6] it was 1.25 fold enrichment (6-mer frequency, TF over GST control). For the same sequence, the binding signal in assay [7] was 1.08 fold enrichment (6-mer frequency, TF over GST control); in assay [8], 1.27 fold enrichment (6-mer frequency, TF over GST control); in [9], 1.31 fold enrichment (6-mer frequency, TF over GST control).
With ATGGCT, the binding signal in assay [1] was 1.17 fold enrichment (6-mer frequency, TF over GST control); in [2], 1.34 fold enrichment (6-mer frequency, TF over GST control); in [3] it was 1.29 fold enrichment (6-mer frequency, TF over GST control); in assay [4], 1.37 fold enrichment (6-mer frequency, TF over GST control); in assay [5] it was 1.37 fold enrichment (6-mer frequency, TF over GST control); in [6], 1.4 fold enrichment (6-mer frequency, TF over GST control). Also, the binding signal was 1.28 fold enrichment (6-mer frequency, TF over GST control) in assay [7]; 1.37 fold enrichment (6-mer frequency, TF over GST control) in assay [8]; 1.28 fold enrichment (6-mer frequency, TF over GST control) in assay [9].
Take CGGTTT: the binding signal was 1.26 fold enrichment (6-mer frequency, TF over GST control) in [1]; 1.18 fold enrichment (6-mer frequency, TF over GST control) in assay [2]; 1.25 fold enrichment (6-mer frequency, TF over GST control) in [3]; 1.33 fold enrichment (6-mer frequency, TF over GST control) in [4]; 1.26 fold enrichment (6-mer frequency, TF over GST control) in assay [5]; 1.27 fold enrichment (6-mer frequency, TF over GST control) in assay [6]. The binding signal in [7] is 1.44 fold enrichment (6-mer frequency, TF over GST control); in assay [8], 1.23 fold enrichment (6-mer frequency, TF over GST control); in [9], 1.25 fold enrichment (6-mer frequency, TF over GST control).
GTTACA: the binding signal was 1.15 fold enrichment (6-mer frequency, TF over GST control) in assay [1]; 1.1 fold enrichment (6-mer frequency, TF over GST control) in [2]; 1.09 fold enrichment (6-mer frequency, TF over GST control) in assay [3]; 1.13 fold enrichment (6-mer frequency, TF over GST control) in [4]; 1.14 fold enrichment (6-mer frequency, TF over GST control) in assay [5]; 1.2 fold enrichment (6-mer frequency, TF over GST control) in assay [6]. Further, the binding signal is 1.11 fold enrichment (6-mer frequency, TF over GST control) in [7]; 1.09 fold enrichment (6-mer frequency, TF over GST control) in assay [8]; 1.24 fold enrichment (6-mer frequency, TF over GST control) in assay [9].
